Consider seven compounds from PubChem BioAssay (Tox21).

Unmarked numbers belong to inactive results. Results filed as inconclusive are left out. The source made the active and inactive calls. Unless noted, the call rests on the fitted dose curve; in most records, active means well fitted curve in the direction sought with a large enough effect in the repeat runs; inconclusive means weak or mixed curves; inactive means no such curve, though single readings can be large; an effect the other way counts as inactive or inconclusive.

Assay [1] in a line: qHTS assay for small molecule agonists of the p53 signaling pathway (AID 651631; calls by dose curve; further: nearly all actives have a fitted effect of over 15% in size). The method in brief: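 p53RE-bla HCT-116 cells; compounds 16 h, 37 °C; LiveBLAzer B/G FRET substrate 2 h RT; fluorescence intensity read-out, qHTS format.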
A short description of assay [2]: qHTS assay for small molecules that induce genotoxicity in human embryonic kidney cells expressing luciferase-tagged ATAD5 (AID 651632). Further: nearly all actives have a fitted effect of over 15% in size. The method in brief: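 Genotoxicity read-out via ATAD5-luciferase: HEK293T cells, 16 hr compound incubation at 37C, Amplite detection.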
A short description of assay [3]: qHTS assay for small molecule agonists of the p53 signaling pathway - cell viability (AID 651633; calls by dose curve;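 further: p53RE-bla HCT reporter cells with a stable beta-lactamase p53 reporter; series mostly up to about 83 µM; nearly all actives have a fitted effect of over 30% in size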). Put shortly:
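p53RE-bla cells, seeded at 4,000 per well and rested 5 h at 37 C/5% CO2, received compounds in DMSO for 16 h at 37 C. CellTiter-Glo was then added, and luminescence was read after 30 min at room temperature to gauge cytotoxicity.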
For orientation: In qHTS, concentration-response curves come from the screen itself.

The nature of assay [4]: qHTS assay for small molecules that induce genotoxicity in human embryonic kidney cells expressing luciferase-tagged ATAD5 - cell viability (AID 651634; calls by dose curve; further: nearly all actives have a fitted effect of over 25% in size). The method in brief:
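Live-cell protease activity (CellTiter-Fluor, fluorescence) indicates viability. HEK293T cells with luciferase-tagged ATAD5; 15.5 hr compound treatment at 37C.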

The nature of assay [5]: qHTS assay for small molecule disruptors of the mitochondrial membrane potential - cell viability (AID 720634; calls by dose curve;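 further: human HepG2 liver cancer cells; series mostly up to about 83 µM; nearly all actives have a fitted effect of over 20% in size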). The method in brief:
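Human hepatoma HepG2 cells were treated for 1 hr with test chemicals, then given m-MPI dye and CellTiter-Glo. Cell viability reflects luminescence proportional to cellular ATP.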

The nature of assay [6]: qHTS assay for small molecule disruptors of the mitochondrial membrane potential (AID 720635). Further: potency means the concentration at half of the fitted maximal effect. The method in brief: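 HepG2 cells (2,000/well) attached overnight at 37C, then took compound for 1 hr at 37C, 5% CO2. Mito-MPS dye was added for 30 min; fluorescence was read at 490/535 nm (monomers) and 540/590 nm (aggregates).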
A short description of assay [7]: qHTS assay to test for compound auto fluorescence at 590 nm (red) in HepG2 cells (AID 720674). Put shortly:
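Intrinsic compound fluorescence in the red window (Ex/Em 540/590 nm) is measured in attached HepG2 cells exposed for 1 hr, DMSO vehicle as baseline, benchmarked to Rose Bengal sodium.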

Assay [8] is described as follows: qHTS assay to test for compound auto fluorescence at 535 nm (green) in HepG2 cells (AID 720675).
Assay [9] can be described thus: qHTS assay to test for compound auto fluorescence at 460 nm (blue) in HEK293 cells (AID 720678). The method in brief:
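Cells were seeded and left to adhere for 4-5 hr at 37C. Compounds were then pin-transferred. After an overnight incubation at 37C under 5% CO2, intrinsic fluorescence at 405/460 nm was measured and referenced to triamterene.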

Assay [10] can be described thus: qHTS assay to test for compound auto fluorescence at 590 nm (red) in HEK293 cells (AID 720679). Put shortly:
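Each well held 2,000 HEK293 cells in medium containing 10% dialyzed FBS. Following 4-5 hr attachment at 37C, 23 nL test compound or DMSO was added; plates sat overnight, and red fluorescence (540/590nm) was recorded.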

A short description of assay [11]: qHTS assay to test for compound auto fluorescence at 535 nm (green) in HEK293 cells (AID 720680).
The nature of assay [12]: qHTS assay to test for compound auto fluorescence at 460 nm (blue) in HEK293 cell free culture (AID 720681). The method in brief: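 Test compounds were pinned into cell-free culture medium (DMEM with 10% FBS) and fluorescence was read directly at Ex/Em 405/460 nm. Signals were expressed as fluorescence equivalents of triamterene, with DMSO vehicle as control.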
A short description of assay [13]: qHTS assay to test for compound auto fluorescence at 535 nm (green) in HEK293 cell free culture (AID 720682). The method in brief: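 Cell-free medium (DMEM, 10% FBS) receives compound or DMSO by pintool. Plate read directly at Ex 485/Em 535 nm. Signal converted to fluorescein equivalency.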
A short description of assay [14]: qHTS assay to test for compound auto fluorescence at 590 nm (red) in HEK293 cell free culture (AID 720683). The method in brief:
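Tox21 10K library compounds were pinned into cell-free DMEM with 10% FBS and fluorescence was read at excitation 540 nm. Activity is expressed as Rose Bengal sodium equivalency.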

Assay [15] in a line: qHTS assay to test for compound auto fluorescence at 590 nm (red) in HepG2 cell free culture (AID 720684). The method in brief: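 Measured in medium alone (MEM containing 10% FBS) following pintool addition of compound; emission at 590 nm with 540 nm excitation, referenced to Rose Bengal sodium.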
The nature of assay [16]: qHTS assay to test for compound auto fluorescence at 460 nm (blue) in HepG2 cell free culture (AID 720685). The method in brief:
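Compound (23 nL) or DMSO pinned into cell-free MEM with 10% FBS; blue fluorescence read at 405/460 nm excitation/emission, expressed as auto-fluorescence equivalency to triamterene.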

Assay [17] in a line: qHTS assay to test for compound auto fluorescence at 535 nm (green) in HepG2 cell free culture (AID 720686).
A short description of assay [18]: qHTS assay to test for compound auto fluorescence at 460 nm (blue) in HepG2 cells (AID 720687). Put shortly:
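Cells (2,000/well in MEM with 10% FBS) attached overnight at 37 C, then were exposed to compound or DMSO for 1 hr at 37 C, 5% CO2. Fluorescence read at Ex/Em 405/460 nm, expressed as triamterene-equivalent signal.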

For assay [19], the target named is Glucocorticoid receptor (Homo sapiens) (UniProt P04150). Description: qHTS assay to identify small molecule agonists of the glucocorticoid receptor (GR) signaling pathway (AID 720691; active means well fitted activation curve with a large enough effect in the signal ratio in the repeat runs, not every such curve was filed as active; the % refers to the signal ratio). Put shortly: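 Beta-lactamase reporter activity, read as fluorescence intensity, was measured in GR-bla HeLa cells exposed to compounds for 18 h at 37 C and then loaded with LiveBLAzer B/G FRET substrate for 2 h at room temperature.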

Assay [20] has the same target. Nature of the assay: qHTS assay to identify small molecule antagonists of the glucocorticoid receptor (GR) signaling pathway (AID 720692; active means well fitted inhibition curve with a large enough effect in the signal ratio in the repeat runs, not every such curve was filed as active; the % refers to the signal ratio). Put shortly:
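Fluorescence from cleaved LiveBLAzer B/G FRET substrate reports GRE-driven beta-lactamase in HeLa cells; compounds are tested against 5 nM dexamethasone (final) over 18 h at 37 C, substrate incubation 2 h at room temperature.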

Sequence of Glucocorticoid receptor (Homo sapiens) (P04150 whole entry, looked up): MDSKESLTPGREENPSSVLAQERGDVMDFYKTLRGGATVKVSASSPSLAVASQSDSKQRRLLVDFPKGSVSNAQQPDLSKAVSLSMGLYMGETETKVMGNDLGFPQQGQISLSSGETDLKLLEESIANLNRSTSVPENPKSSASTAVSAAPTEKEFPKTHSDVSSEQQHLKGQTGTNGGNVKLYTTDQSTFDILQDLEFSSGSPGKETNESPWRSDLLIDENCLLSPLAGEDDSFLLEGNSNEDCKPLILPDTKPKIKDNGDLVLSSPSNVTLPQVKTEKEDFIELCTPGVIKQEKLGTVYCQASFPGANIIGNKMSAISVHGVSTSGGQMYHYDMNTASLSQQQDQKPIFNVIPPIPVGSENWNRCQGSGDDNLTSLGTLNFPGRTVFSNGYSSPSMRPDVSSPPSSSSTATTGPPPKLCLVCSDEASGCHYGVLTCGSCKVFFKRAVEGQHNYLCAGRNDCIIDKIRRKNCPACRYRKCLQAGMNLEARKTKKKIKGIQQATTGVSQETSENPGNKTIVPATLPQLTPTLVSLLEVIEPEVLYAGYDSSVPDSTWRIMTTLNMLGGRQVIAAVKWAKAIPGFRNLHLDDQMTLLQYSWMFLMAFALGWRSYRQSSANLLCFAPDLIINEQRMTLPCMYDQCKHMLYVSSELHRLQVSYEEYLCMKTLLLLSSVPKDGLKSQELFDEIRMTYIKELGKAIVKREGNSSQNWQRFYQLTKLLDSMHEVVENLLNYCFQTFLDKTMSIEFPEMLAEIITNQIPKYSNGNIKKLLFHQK

In the case of `CC(=O)N[C@@H](CCC(N)=O)C(=O)O`, the Potency result in assay [1], in [2], in assay [3], in assay [4], in [5] and in assay [6] was “inactive” throughout. In addition, the Potency entry in [9], in assay [12], in [16], in assay [18], in [19] and in assay [20] was “inactive” in each case. The call in [7], in [8], in assay [10], in [11], in assay [13] and in assay [14] was inactive. Moreover, the compound was called inactive in [15] and in assay [17].

`O=C(O)c1ccccc1S`: the Potency entry in assay [1], in assay [2], in assay [3], in assay [4], in assay [5] and in [6] was “inactive” throughout. In addition, the Potency entry in [9], in [12], in assay [16], in [18], in [19] and in assay [20] was “inactive” in each case. The result in [7], in assay [8], in [10], in assay [11], in assay [13] and in [14] was inactive. In assay [17], the outcome was inactive.

For `C[N+](C)(C)CC[N+]1(C)Cc2c(Cl)c(Cl)c(Cl)c(Cl)c2C1`, the Potency result in assay [1], in assay [2], in assay [3], in [4], in assay [5] and in [6] was “inactive” throughout. Further, the Potency result in [9], in [12], in [16], in [18], in assay [19] and in assay [20] was “inactive” throughout. The result in assay [7], in [8], in assay [10], in [11], in assay [13] and in assay [14] was inactive. For the same compound, in assay [17], the call was inactive.

In the case of `O=[N+]([O-])c1ccc(Oc2ccc([N+](=O)[O-])cc2)cc1`, the Potency result in assay [1], in [2], in assay [3], in assay [4], in [5] and in assay [9] was “inactive” in each case. Moreover, the Potency entry in assay [12], in assay [16] and in assay [18] was “inactive” throughout. Further, the Potency in assay [6] was 5.57 µM (active). Also, the result in [7], in assay [8], in assay [10], in assay [11], in [13] and in [14] was inactive. Also, the compound was called inactive in [15] and in assay [17].

Consider `CC(O)CN(CCCN(C)C)CCCN(C)C` (centres undefined), for which the Potency result in assay [1], in [2], in assay [3], in assay [4], in assay [5] and in assay [6] was “inactive” each time. The Potency entry in assay [9], in [12], in assay [16], in assay [18] and in assay [19] was “inactive” each time. For the same compound, the outcome in assay [7], in [8], in assay [10], in assay [11], in assay [13] and in assay [14] was inactive. The result in assay [15] and in assay [17] was inactive.

`c1ccc2cnncc2c1`: the Potency result in assay [1], in assay [2], in assay [3], in [4], in assay [5] and in assay [6] was “inactive” throughout. For the same compound, the Potency result in [9], in assay [12], in assay [16], in assay [18] and in [20] was “inactive” in each case. The outcome in assay [7], in [8], in assay [10], in assay [11], in [13] and in assay [14] was inactive. In addition, the call in assay [15] and in assay [17] was inactive.

For the compound `NC1CCN(c2cccc(Cl)n2)CC1`, the Potency entry in assay [1], in assay [2], in assay [3], in assay [4], in assay [5] and in assay [6] was “inactive” throughout. Further, the Potency entry in [9], in [12], in assay [16], in [18], in [19] and in assay [20] was “inactive” in each case. Besides, the call in [7], in assay [8], in assay [10], in assay [11], in assay [13] and in [14] was inactive. The compound was called inactive in [15] and in assay [17].
